Unmarked numbers belong to inactive results.

USP14, sequence (P54578 whole entry, the tested form may be a part): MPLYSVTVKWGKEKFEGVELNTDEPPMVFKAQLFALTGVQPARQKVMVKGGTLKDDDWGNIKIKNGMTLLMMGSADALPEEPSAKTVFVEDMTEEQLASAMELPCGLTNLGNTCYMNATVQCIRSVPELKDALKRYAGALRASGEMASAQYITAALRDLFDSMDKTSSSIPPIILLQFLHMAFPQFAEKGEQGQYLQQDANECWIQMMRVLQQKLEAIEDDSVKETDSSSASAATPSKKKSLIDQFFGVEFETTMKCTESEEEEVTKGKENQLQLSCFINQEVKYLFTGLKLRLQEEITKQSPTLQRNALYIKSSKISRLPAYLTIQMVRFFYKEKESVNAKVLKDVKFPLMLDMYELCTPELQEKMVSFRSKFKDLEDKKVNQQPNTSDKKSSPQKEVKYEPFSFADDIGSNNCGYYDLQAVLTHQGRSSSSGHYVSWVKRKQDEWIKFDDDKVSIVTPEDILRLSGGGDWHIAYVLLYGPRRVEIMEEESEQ

The test concerns the target USP14 (UniProt P54578). Briefly: log2 ratio of Biotin-Ahx-Ub-VS probe labelling (fragment/DMSO); higher = less target engagement (more negative = stronger competition), active = hit call of the paper (q ≤ 0.05, log2 ratio ≤ -1). Particulars: compound concentration: 200 uM; treatment time: 3 h. The protocol:
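Competitive ABPP in HEK293T cell lysate. Lysates were treated with each chloroacetamide fragment at 200 µM for 3 h, then with Biotin-Ahx-Ub-VS (0.5 µM, 1 h), NeutrAvidin-enriched and analysed by diaPASEF LC-MS/MS. Protein LFQ was median-normalised; average log2 ratio is fragment/DMSO from an unpaired t-test (n=3 treated, n=44 DMSO). Hits: q ≤ 0.05, log2 ratio ≤ -1, unique peptides ≥ 2.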
As to `Cc1cccc(N2CCC(NC(=O)CCl)C2=O)c1` (stereo not given), the “log2 ratio of Biotin-Ahx-Ub-VS probe labelling” value (“log2 ratio” for short) was -0.345. The figure for `O=C(CCl)N(C1CCCC1)C1CCS(=O)(=O)C1` (stereo not given) is -0.171. Then `Cc1conc1C1CN(C(=O)CCl)C1`, with -1.12 (active); and `Cc1ncc2c(n1)CCN(C(=O)CCl)C2`, with -0.161; and `Cl.O=C(CCl)N1CCn2ncc(O)c2C1`, with -0.588. On to `O=C(CCl)NC1CCC2(CC1)OCCO2`, for which the “log2 ratio” value was -0.308. Then `Cc1ccccc1OCC(=O)N1CCN(C(=O)CCl)CC1`, with -0.131; and `O=C(O)C1Cc2ccccc2CN1C(=O)CCl` (stereo not given), with -0.621. Regarding `O=C(CCl)N1CCN(c2nc3ccccc3o2)CC1`, the “log2 ratio” value was -0.836. The figure for `CNC(=O)Cn1cc(NC(=O)CCl)cn1` is -0.154. Then `O=C(CCl)N1CCC[C@@H]1c1ccon1`, with -0.652; and `CN(C(=O)CCl)c1nc2ccccc2s1`, with -0.178. The figure for `CCC1c2ccsc2CCN1C(=O)CCl` (stereo not given) is -0.479; for `CN1c2ccccc2C(NC(=O)CCl)CS1(=O)=O` (stereo not given) it is -0.335. With `O=C(CCl)NC(Cn1ccccc1=O)c1ccccc1` (stereo not given), the “log2 ratio” value was -0.174. As to `O=C(CCl)NCCc1ccc(F)cc1`, the “log2 ratio” value is -0.0749.

Regarding `CS(=O)(=O)c1ccc(NC(=O)CCl)cc1`, the “log2 ratio” value is 0.0136. As for `Cc1ccc(N2CCC(NC(=O)CCl)C2=O)cc1` (stereo not given), the “log2 ratio” value is -0.0106. Consider `O=C(CCl)N1CCCN(C(=O)c2ccc(Cl)cc2)CC1`, for which the “log2 ratio” value is -0.452. The figure for `CC(NC(=O)CCl)c1cnn(C2CC2)c1` (stereo not given) is -0.778; for `O=C(CCl)Nc1cccc(C(=O)N2CCSCC2)c1` it is -0.335; for `Cl.O=C(CCl)N1CCC(n2nc3ccccc3n2)CC1` it is -0.545.

On to `O=C(CCl)N1CC2(CCOCC2)C1`, for which the “log2 ratio” value was -0.191.

For `N#Cc1ccccc1N1CCN(C(=O)CCl)CC1`, the “log2 ratio” value was -0.673.

With `O=C(CCl)NCc1cccc(F)c1`, the “log2 ratio” value was -0.167. The figure for `Cc1nc(CNC(=O)CCl)c2ccccn12.Cl` is 0.113; for `O=C(CCl)NC1CCC(C(F)(F)F)CC1` (stereo not given) it is -0.454; for `CCc1c[nH]c(CNC(=O)CCl)n1.Cl` it is -0.5.

Regarding `Cl.Cn1cnc2cc(CNC(=O)CCl)ccc21`, the “log2 ratio” value was -0.222. `COc1ccccc1C(C)NC(=O)CCl` (stereo not given): the “log2 ratio” value is -0.458. The figure for `O=C(CCl)N1CCC2(CCC(O)CC2)CC1` is 0.0657; for `O=C(CCl)Nc1ccc2c(c1)OC(F)(F)O2` it is -0.0555; for `COc1ccc(Cl)cc1NC(=O)CCl` it is -0.655. On to `Cl.Cn1nc2c(c1CNC(=O)CCl)CCCC2`, for which the “log2 ratio” value is -0.00316. Regarding `Cc1n[nH]c2c1CN(C(=O)CCl)CC2`, the “log2 ratio” value is -0.903. For the compound `O=C(CCl)N1CCCC1c1ccsc1` (stereo not given), the “log2 ratio” value was -0.248. Regarding `O=C(CCl)N(C1=CCCCC1)C1CC1`, the “log2 ratio” value is -0.423. Regarding `Cl.O=C(CN1CCN(C(=O)CCl)CC1)Nc1ccc(F)cc1`, the “log2 ratio” value is -0.0648. As for `O=C(CCl)NC1CCCCNC1=O` (stereo not given), the “log2 ratio” value is -0.476. Then `Cc1cccc(N(CCC#N)C(=O)CCl)c1C`, with 0.0267.

For the origin of these results see the supplement of paper PMC11732987, “Enantioselective OTUD7B fragment discovery through chemoproteomics screening and high-throughput optimisation” (Communications Chemistry, 2025).
